# From ChEMBL document CHEMBL3433997, “St. Jude Leishmania screening dataset” (2016)
# What was measured:
# Format in all cases: functional
# [1] = target: Solute carrier family 2, facilitated glucose transporter member 1 (Homo sapiens) (UniProt P11166); test: ST_JUDE_LEISH: Cytotoxicity at 2uM final concentration against transgenic Leishmania Mexicana promastigotes LmGLUT1 that are glucose transport deficient and complemented with the human glucose transporter GLUT1. Activity is measured by DNA content using SYBR green in vitro
# [2] = target: Hexose transporter 1 (Plasmodium falciparum) (UniProt O97467); test: ST_JUDE_LEISH: Cytotoxicity at 2uM final concentration against transgenic Leishmania Mexicana promastigotes LmPfHT that are glucose transport deficient and complemented with the Plasmodium falciparum hexose transporter. Activity is measured by DNA content using SYBR green in vitro
# [3] = target: Glucose transporter (Leishmania mexicana) (UniProt O61059); test: ST_JUDE_LEISH: Cytotoxicity at 2uM final concentration against transgenic Leishmania Mexicana promastigotes LmGT2 that are glucose transport deficient and complemented with the L. Mexicana glucose transporter 2. Activity is measured by DNA content using SYBR green in vitro
# Sequence of Solute carrier family 2, facilitated glucose transporter member 1 (Homo sapiens) (P11166 whole entry): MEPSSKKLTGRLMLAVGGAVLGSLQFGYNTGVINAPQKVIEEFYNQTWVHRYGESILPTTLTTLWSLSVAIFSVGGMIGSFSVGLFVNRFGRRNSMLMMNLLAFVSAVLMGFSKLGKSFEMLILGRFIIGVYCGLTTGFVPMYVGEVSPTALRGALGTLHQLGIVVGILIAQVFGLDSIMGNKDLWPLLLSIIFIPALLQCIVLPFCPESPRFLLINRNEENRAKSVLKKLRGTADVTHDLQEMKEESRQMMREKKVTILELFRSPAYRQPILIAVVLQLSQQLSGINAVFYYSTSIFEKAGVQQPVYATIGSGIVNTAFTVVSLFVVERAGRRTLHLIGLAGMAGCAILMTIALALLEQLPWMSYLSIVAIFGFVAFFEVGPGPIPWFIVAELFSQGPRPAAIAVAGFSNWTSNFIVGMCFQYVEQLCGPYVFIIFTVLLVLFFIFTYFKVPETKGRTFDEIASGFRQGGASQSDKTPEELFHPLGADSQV
SMILES,inhibition [1],inhibition [2],inhibition [3]
O=[N+]([O-])c1cccc(-c2nc(-c3ccc(Br)cc3)[nH]c2-c2ccc(Br)cc2)c1,2.77%,4.88%,1.57%
Nc1cccc(CNCc2cccc(-c3cccc(-c4nc5ccccc5[nH]4)c3)c2)c1,-1.07%,1.34%,-0.53%
N#Cc1cncc(-c2nc3c(N4CCCC(N)C4)cccc3n2CCNCc2ccccc2)c1 (stereo unspecified),6.64%,5.11%,8.87%
Cc1cc(C(=O)OCC(=O)Nc2c(C)n(C)n(-c3ccccc3)c2=O)c(C)n1-c1ccc(F)cc1,-2.25%,-1.81%,-0.97%
CC(C)C[C@H](NC(=O)c1ccc(OCCN2CCOCC2)cc1)C(=O)N[C@H](/C=N/N1CCN(C)C1=O)CCc1ccccc1,3.09%,5.16%,3.85%
CC(=O)N(Cc1nc(-c2cc(C(F)(F)F)cc(C(F)(F)F)c2)cs1)c1c(C)cccc1C,4.36%,4.86%,4.36%
Cc1cc(NC(=O)c2cccs2)ccc1OC1CCN(Cc2ccc(F)cc2)C1 (stereo unspecified),0.09%,0.19%,1.92%
CC(C)(C)CCN1CCC(NC(=O)c2ccc(-c3cccc(C(F)(F)F)c3)s2)CC1,1.71%,5.61%,3.83%
Cc1cc(OCCCN2CCN(CCN3CCOCC3)CC2)ccc1NC(=O)COc1ccc(Cl)cc1C(=O)c1cc(Cl)cc(C#N)c1,2.6%,0.79%,2.48%
COc1ccc(CN2CCC(CNCC(c3ccccc3)c3ccccc3)CC2)cc1,3.54%,3.87%,2.23%
Nc1c2ccccc2nc2ccc(-c3ccccc3)cc12,18.4%,14.6%,13.1%
Brc1ccc(Nc2nc(NCc3ccccc3)c3ccccc3n2)cc1,22.6%,16.5%,6.03%
CCCCC(O)c1cc(O)c2c(c1)OC(C)(C)CC2C1=CCN(Cc2ccc3ccccc3c2)CC1 (stereo unspecified),-0.53%,1.5%,0.64%
O=C(c1cccc(-c2noc(C(F)(F)F)n2)c1)N1CCN(C(=O)c2ccc3cc[nH]c3c2)CC1,-0.84%,-0.23%,-1.68%
COc1ccc(Cl)cc1C(=O)Nc1ccc(-c2nc3ccccc3[nH]2)cc1,4.93%,3.29%,1.35%
Cc1cc(=NN=Cc2cccc(Cl)c2)c2cc(F)ccc2[nH]1,5.23%,5.15%,4.84%
CCCCN1CC[C@@H](CCC(O)c2cc(OCCC)nc3ccc(OC)cc23)[C@@H](CC)C1 (stereo partly specified),-0.6%,-1.53%,-1.52%
O=C(NCCCCN1CCC(c2c[nH]c3ccccc23)CC1)c1sc(-c2ccc(C(F)(F)F)cc2)nc1CO,7.38%,8.88%,5.81%
Cn1c(N)c(C(=O)CSc2nnc(-c3cccs3)n2Cc2ccccc2)c(=O)n(C)c1=O,10.1%,8.98%,8.86%
FC(F)(F)c1cccc(Nc2nc3nonc3nc2NC2C3CC4CC(C3)CC2C4)c1 (stereo unspecified),3.05%,1.79%,0.47%
Cc1cc(-c2ccc3c(c2)CC[C@@H](N[C@@H](C)c2ccccc2)C3)cnc1N,4.92%,1.71%,2.23%
CC1(C)N=C(N)N=C(N)N1c1cccc(C(F)(F)F)c1,-1.8%,-0.92%,-3.44%
CC(=O)CCc1ccc(OCCN(Cc2ccccc2C(F)(F)F)c2ccc(C#N)c(C(F)(F)F)c2)cc1,3.66%,4.24%,2.73%
CCCN(CCC)CCCNc1ccc(C(=O)Nc2ccc(C(C)C)cc2)cc1[N+](=O)[O-],32.7%,22.2%,13.2%

SMILES,inhibition [1],inhibition [2],inhibition [3]
CCCCN(CCCC)CCNC(=O)c1cccc(NC(=O)N2CCc3cc(SC)c(C(F)(F)F)cc32)c1,3.07%,4.24%,2.86%
COc1ccc(CN(C)Cc2ccc(NC(=O)c3cccc4c(=O)c5cccc(C)c5[nH]c34)cc2)cc1OC,4.59%,11.6%,0.44%
Cc1ccc(C)c2sc(N3CCN(C(=O)c4ccc([N+](=O)[O-])o4)CC3)nc12,28.7%,38.4%,7.78%
Cc1ccc(NC(=O)NC2CCN(c3ccnc4ccccc34)C2)cc1 (stereo unspecified),5.83%,5.57%,7.34%
c1ccc(CCNc2ccnc(Nc3ccc4cn[nH]c4c3)n2)cc1,17.8%,14.8%,10%
CCC(c1ccccc1)c1nn2c(-c3cccs3)nnc2s1 (stereo unspecified),2.96%,3.46%,0.64%
Cc1c2ccncc2c(C)c2c1[nH]c1cc(Cc3ccccc3)c(O)cc12,3.52%,4.1%,-3.09%
Cc1cc(F)ccc1C1CCN(CCCCNC(=O)c2ccc(NC(=O)c3ccc(Cl)cc3)cc2)CC1,1.66%,0.36%,0.87%
CC(C)CC1c2[nH]c3ccccc3c2CCN1C(=O)CCc1ccccc1 (stereo unspecified),5.53%,5.28%,4.41%
Cc1c(CNCCCNc2cc(=O)c3ccccc3[nH]2)sc(C(F)=C(F)F)c1Br,6.84%,5.03%,5.8%
COc1ccc(CN(C)CCCOc2ccc(NC(=O)c3cccc4c(=O)c5cccc(F)c5[nH]c34)cc2)cc1OC,4.27%,3.24%,3.1%
CCOc1cc(Cc2cnc(N)nc2N)ccc1OC,0.52%,0.12%,-0.73%
N#Cc1cccc(Nc2nccc(NCC(O)c3ccccc3C(F)(F)F)n2)c1 (stereo unspecified),9.64%,7.25%,3.83%
CC(C)CNCc1cccc(-c2ccc(CN(CCCN3CCN(C)CC3)C(=O)CCC3CCCC3)cc2)c1,38.9%,56.9%,9.11%
C=CCc1cc(OC)ccc1OCCCOc1c(C)nc(N)nc1N,78.2%,77.6%,65.3%
CC(=O)Nc1cccc(C(=O)Nc2ccc(-c3ccc(-c4nc5cccc(C)c5[nH]4)s3)cc2)c1,-0.38%,1.16%,0.04%
CCOc1ccc(C(C)NC(=O)c2cc(Cl)ccc2OC)cc1OCC (stereo unspecified),-0.81%,0.16%,-2.78%
CC(C)CCNCC(O)Cn1c2ccc(Cl)cc2c2cc(Cl)ccc21 (stereo unspecified),0.18%,0.29%,0.33%
O=C(Nc1cccc(-c2nn3ncccc3c2-c2ccnc(Nc3cccc(C(F)(F)F)c3)n2)c1)c1c(F)cccc1F,2.16%,3.08%,-0.92%
COc1ccc(CC(=O)NC(CCCN2CCC(c3ccccc3)CC2)c2ccc(Cl)c(Cl)c2)cc1OC (stereo unspecified),1.29%,2.2%,0.22%
CCN(CC)Cc1cc(NC(=O)c2ccccc2O)ccc1Oc1ccc(Cl)cc1,2.02%,0.32%,1.46%
COc1cc2nc(NCC3CCCCC3)nc(NCc3ccccc3)c2cc1OC,3.26%,4.81%,0.32%
FC(F)(F)c1ccc(Nc2nnnc3ccccc23)cc1,7.74%,7.45%,6.1%
Clc1ccc(-n2cnc3c(Nc4ccc(Oc5ccccc5)cc4)ncnc32)cc1Cl,1.38%,1.39%,-1.22%

SMILES,inhibition [1],inhibition [2],inhibition [3]
COc1ccc(S(=O)(=O)N2CCCC(C)C2)cc1N1CCN(C(=O)c2ccc([N+](=O)[O-])o2)CC1 (stereo unspecified),1.83%,0.28%,0.09%
Cc1ccc(Nc2nc(NN=Cc3ccc(-c4ccc([N+](=O)[O-])cc4)o3)nc(N3CCOCC3)n2)cc1Cl,-1.18%,-1.96%,-0.54%
Cc1cccc2nc(-c3cccc(-c4ccc(NC(=O)CCc5c[nH]cn5)cc4)c3)[nH]c12,7.76%,9.49%,8.27%
Cc1cccc2nc(-c3ccc(-c4ccc(CN5CCN(c6ccncc6)CC5)cc4)s3)[nH]c12,2.98%,2.29%,1.09%
Cc1noc(C)c1-c1ccc2c(Nc3ccccc3C(C)(C)C)c(C(=O)NC3CCCC3)cnc2c1,2.07%,1.46%,-0.58%
Cc1ccc(NC(=O)c2cccc(CN3CCCN(CC4CCCCC4)CC3)c2)cc1F,-0.17%,0.26%,0.75%
CC(C)(C)OC(=O)NCc1ccc(Nc2nnc(-c3ccc(OCC(=O)NC[C@@H]4CC[C@H]5C[C@@H]4C5(C)C)c([N+](=O)[O-])c3)o2)cc1,2.01%,2.91%,0.68%
CN(C)C(S)=NN=Cc1cccc(O)c1O,6.64%,6.87%,4.78%
CS(=O)(=O)Nc1ccc(-c2cnc3[nH]cc(-c4ccc(C(=O)O)cc4)c3c2)cc1,8.98%,9.93%,8.74%
CN(C)c1ccc(-c2ccc(C(=O)NC3CCN(Cc4ccc5c(c4)OCCO5)CC3)s2)cc1,4.82%,6.3%,3.8%
COc1ccc2nc3cc(Cl)ccc3c(N)c2c1,15.8%,10%,3.3%
CC1CCCN(Cc2cc(Cl)cc(Cl)c2O)C1 (stereo unspecified),-1.08%,-0.95%,-1.76%
CCCc1ccc(NC(=O)c2ccc(CN3CCCN(Cc4ccc(OC)cc4)CC3)cc2)cc1,-1.19%,-0.55%,-0.74%
CN(C)CCOc1ccc(NC(=O)Nc2ccnc3c(Br)cccc23)cc1Cl,0.71%,0.76%,-0.85%
N#Cc1ccc(N(CCOc2ccc(Cl)cc2)Cc2ccccc2C(F)(F)F)cc1C(F)(F)F,-1.04%,-1.88%,-1.54%
CCC[C@@H]([C@@H](CC1CCCCC1)C(=O)N[C@H](C(=O)Nc1nccs1)C(C)(C)SCCOCCOCC)N(O)C=O,6.4%,5.16%,5.39%
O=C(Cc1ccccc1)NC(Nc1ccc([N+](=O)[O-])cc1)C(Cl)(Cl)Cl (stereo unspecified),-0.19%,1.43%,0.18%
CO/C(=C\C=C\c1cc2cc(Cl)c(Cl)cc2[nH]1)C(=O)NCCCN1CCCC[C@@H]1C,3.54%,2.51%,-0.72%
O=S(=O)(Nc1cccc(F)c1CNCc1ccccn1)c1ccc(Cl)c(Cl)c1,-1.4%,0.71%,-2.5%
Cc1ccc(C(=O)Cn2nc(-c3ccc(C)c(S(=O)(=O)N4CCCC4)c3)ccc2=O)cc1,1.61%,0.61%,2.62%
Nc1nc(N)c2c3c(cnc2n1)CCCC3,9.74%,9.11%,10.8%
CNC(=O)c1cnc(Nc2ccc(N3CCN(C)CC3)cc2)nc1Nc1cccc([N+](=O)[O-])c1,2.86%,-0.17%,1.22%
CC(CNCc1cn(Cc2cc(Br)cc(Br)c2)c2ccccc12)CNc1cc(=O)c2ccccc2[nH]1 (stereo unspecified),0.59%,1.26%,1.07%
COc1ccc(CN(C)CCCc2ccc(NC(=O)c3cc4ccccc4[nH]3)cc2)cc1OC,3.27%,1.65%,0.23%
